High-throughput results as filed in PubChem.
AGP1 TOR yeast – alters AGP1-GFP fluorescence in TOR pathway yeast screen. S. cerevisiae AGP1-GFP multiplex flow cytometry, 3 h; GFP as percent of DMSO wells. GFP response vs DMSO, % at 10 µM. hit rate 0.02% among 320,000;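 active means GFP response relative to DMSO above a set limit, near screen average plus 3 SD, cut at about 150% in these data; inconclusive means fewer than 70 cells counted for the yeast strain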;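 further: median GFP channel fluorescence of the gated AGP1 strain per well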
LAP4 TOR yeast – yeast TOR pathway LAP4-GFP modulation; GFP response vs DMSO, % at 10 µM; S. cerevisiae LAP4-GFP multiplex, flow cytometry GFP, 3 h; median GFP as percent of DMSO wells; AID 2023; hit rate 0.34% among 320,000;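 active means GFP response vs DMSO above a set limit, about the screen mean plus 3 SD, cut at about 150% in these data; inconclusive means under 70 cell events counted for the yeast strain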
CIT2-GFP yeast – modulators of TOR pathway CIT2-GFP in S. cerevisiae | S. cerevisiae CIT2-GFP strain, flow cytometry, 3 h; 100 means same as DMSO wells | GFP response vs DMSO, % at 10 µM | hit rate 0.065% among 320,000 | AID 2029;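 active means GFP response relative to DMSO above a set limit, near the screen mean plus 3 SD, cut at about 150% in these data; inconclusive means Fewer than 70 cells measured for a yeast strain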;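 further: ratio of well median GFP fluorescence to mean of DMSO wells on the plate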
MEP2-GFP yeast – yeast TOR pathway MEP2-GFP modulation; S. cerevisiae MEP2-GFP strain, flow cytometry GFP, 3 h; 100% = DMSO control level; GFP response vs DMSO, % at 10 µM; hit rate 0.51% among 330,000;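 active means GFP response versus DMSO above a set limit, roughly screen mean plus 3 SD, cut at about 180% in these data; inconclusive means fewer than 70 cells counted for a yeast strain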;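 further: median GFP fluorescence of the barcode-gated MEP2-GFP cells per well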
RPL19A TOR yeast – yeast TOR pathway RPL19A-GFP modulation; percent response vs DMSO, % at 10 µM; hit rate 0.3% among 330,000; S. cerevisiae RPL19A-GFP strain, flow cytometry, 3 h; active compounds read low;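 active means percent response vs DMSO below 50%; inconclusive means fewer than 70 events counted for the yeast strain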;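 further: median channel GFP fluorescence of the barcoded RPL19A-GFP strain; ratio of sample median GFP to plate DMSO average so 100% = DMSO; lower means less RPL19A-GFP as with rapamycin TOR inhibition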
* = called active by the depositor; [ ] = another dose, or the depositor's remark. Only some compounds are listed: those with a hit (about 0.93% of all), similar ones and a draw of the others.

How did COc1cccc(CNC(=O)CCC(=O)N2Cc3cccc(OC)c3Oc3ncccc32)c1OC do in these assays?
AGP1 TOR yeast: 17; LAP4 TOR yeast: 79; CIT2-GFP yeast: 84; MEP2-GFP yeast: 146; RPL19A TOR yeast: 26*

Results for Cc1ccc(N(CC(=O)NCc2ccc(F)cc2)C(=O)CCC(=O)Nc2ccccn2)cc1C ?
AGP1 TOR yeast: inconclusive; LAP4 TOR yeast: 76; CIT2-GFP yeast: inconclusive; MEP2-GFP yeast: 564*[may fluoresce violet]; RPL19A TOR yeast: 45*[may fluoresce violet]

Results for O=C1ON=C(c2ccccc2)/C1=C/c1ccccc1 ?
AGP1 TOR yeast: 94; LAP4 TOR yeast: 103; CIT2-GFP yeast: 106; MEP2-GFP yeast: 107; RPL19A TOR yeast: 97

How did Cc1ccc(C(=O)O)cc1N1C(=O)c2cccc3c([N+](=O)[O-])ccc(c23)C1=O do in these assays?
AGP1 TOR yeast: 92; LAP4 TOR yeast: 108; CIT2-GFP yeast: 141; MEP2-GFP yeast: 157; RPL19A TOR yeast: 109

Results for COc1ccc(-c2nn(-c3ccccc3)cc2C(=O)N/N=C/c2ccc([N+](=O)[O-])o2)cc1 ?
AGP1 TOR yeast: 120; LAP4 TOR yeast: 181*; CIT2-GFP yeast: 228*; MEP2-GFP yeast: 204*; RPL19A TOR yeast: 114

Results for CN(C)c1ccc(NC(=O)Nc2ccc3c(c2)nnn3C)cc1 ?
AGP1 TOR yeast: 97; LAP4 TOR yeast: 88; CIT2-GFP yeast: 107; MEP2-GFP yeast: 99; RPL19A TOR yeast: 105

What do the screens show for `Cc1noc(/C=C/c2cccnc2)c1[N+](=O)[O-]`?
AGP1 TOR yeast: 84; LAP4 TOR yeast: 161*; CIT2-GFP yeast: 90; MEP2-GFP yeast: 92; RPL19A TOR yeast: 87

How did O=C(N/C(=C\c1ccc(Br)cc1)c1nc2ccccc2[nH]1)c1ccco1 do in these assays?
AGP1 TOR yeast: inconclusive; LAP4 TOR yeast: 97; CIT2-GFP yeast: inconclusive; MEP2-GFP yeast: 217*[may fluoresce violet]; RPL19A TOR yeast: 33*[may fluoresce violet]

Results for O=C(Nc1ccc(Oc2ncnc3cc(Cl)ccc23)nc1)Nc1cccc(C(F)(F)F)c1 ?
AGP1 TOR yeast: 95; LAP4 TOR yeast: 93; CIT2-GFP yeast: 87; MEP2-GFP yeast: 89; RPL19A TOR yeast: 87

How did Nc1[nH]c(=O)ncc1F do in these assays?
AGP1 TOR yeast: 66; LAP4 TOR yeast: 261*[may fluoresce red]; CIT2-GFP yeast: 63; MEP2-GFP yeast: 89; RPL19A TOR yeast: inconclusive

How did CCn1nnc2cc(C(=O)NCC(c3ccccc3OC)N(C)C)ccc21 (configuration not stated) do in these assays?
AGP1 TOR yeast: inconclusive; LAP4 TOR yeast: 85; CIT2-GFP yeast: inconclusive; MEP2-GFP yeast: 174; RPL19A TOR yeast: 46*[may fluoresce violet]

What do the screens show for `O=C(CCCn1cncn1)N1CCCC(N2CCN(c3ccc(F)cc3)CC2)C1` (configuration not stated)?
AGP1 TOR yeast: 107; LAP4 TOR yeast: 103; CIT2-GFP yeast: 94; MEP2-GFP yeast: 97; RPL19A TOR yeast: 95

Results for Cc1ccc(OCC(=O)OCC(=O)NC2CCCC2)cc1C ?
AGP1 TOR yeast: 96; LAP4 TOR yeast: 98; CIT2-GFP yeast: 96; MEP2-GFP yeast: 97; RPL19A TOR yeast: 96

How did Clc1ccc(C2=NNC(=NCc3ccccc3)SC2)cc1 do in these assays?
AGP1 TOR yeast: 33; LAP4 TOR yeast: 85; CIT2-GFP yeast: 97; MEP2-GFP yeast: 222*; RPL19A TOR yeast: 94

Results for CC(C)c1ccc(OCC(=O)NNC(=S)NC(=O)C2CC2)cc1 ?
AGP1 TOR yeast: 113; LAP4 TOR yeast: 154*[may fluoresce green]; CIT2-GFP yeast: 102; MEP2-GFP yeast: 117; RPL19A TOR yeast: 108

How did CCOC(=O)N1CCN(C(=O)Cn2ncn3nc(-c4cccs4)cc3c2=O)CC1 do in these assays?
AGP1 TOR yeast: inconclusive; LAP4 TOR yeast: 94; CIT2-GFP yeast: inconclusive; MEP2-GFP yeast: 469*[may fluoresce violet]; RPL19A TOR yeast: 25*[may fluoresce violet]

Results for O=C1CN(C(=O)N[C@@H](Cc2ccccc2)C(=O)N[C@@H](Cc2ccccc2)C(=O)O)c2ccccc2N1 ?
AGP1 TOR yeast: 97; LAP4 TOR yeast: 102; CIT2-GFP yeast: 93; MEP2-GFP yeast: 102; RPL19A TOR yeast: 99

Results for OC(CNCCCN1CCCCC1)COc1ccccc1 (configuration not stated) ?
AGP1 TOR yeast: 29; LAP4 TOR yeast: 92; CIT2-GFP yeast: inconclusive; MEP2-GFP yeast: 198*[may fluoresce violet]

What do the screens show for `O=C(c1cc2nc(-c3ccc(F)cc3)cc(C(F)(F)F)n2n1)N1CCOCC1`?
AGP1 TOR yeast: inconclusive; LAP4 TOR yeast: 81; CIT2-GFP yeast: inconclusive; MEP2-GFP yeast: 236*[may fluoresce violet]; RPL19A TOR yeast: 60

Results for CC(NC(=O)CCNS(=O)(=O)c1cccc2nonc12)c1ccccc1 (configuration not stated) ?
AGP1 TOR yeast: 103; LAP4 TOR yeast: 100; CIT2-GFP yeast: 103; MEP2-GFP yeast: 100; RPL19A TOR yeast: 105

How did Cc1cccc(N2CCN(C(=O)c3ccc4c(c3)NC(=O)C(CSCc3cccc(F)c3)N4)CC2C)c1 (configuration not stated) do in these assays?
AGP1 TOR yeast: inconclusive; LAP4 TOR yeast: inconclusive; CIT2-GFP yeast: inconclusive; MEP2-GFP yeast: 188*[may fluoresce violet]; RPL19A TOR yeast: 20*[may fluoresce violet]

How did Cc1ccccc1NC(=O)C1CCN(c2cc(-c3ccccc3)nc3ncnn23)CC1 do in these assays?
AGP1 TOR yeast: inconclusive; LAP4 TOR yeast: 61; CIT2-GFP yeast: inconclusive; MEP2-GFP yeast: 257*[may fluoresce violet]; RPL19A TOR yeast: 60

How did CCc1ccc(NC(=O)c2noc3c2CCc2ccccc2-3)cc1 do in these assays?
AGP1 TOR yeast: inconclusive; LAP4 TOR yeast: 106; CIT2-GFP yeast: inconclusive; MEP2-GFP yeast: 237*[may fluoresce violet]; RPL19A TOR yeast: 13*[may fluoresce violet]

How did CC1(C)Cc2c(cnn2-c2cccc(F)c2)C(NC(=O)Cn2cccn2)C1 (configuration not stated) do in these assays?
AGP1 TOR yeast: 91; LAP4 TOR yeast: 88; CIT2-GFP yeast: 95; MEP2-GFP yeast: 102; RPL19A TOR yeast: 106

How did COc1ccc(N(CC(=O)N/N=C/c2cc(OC)ccc2OC)S(=O)(=O)c2ccccc2)cc1 do in these assays?
AGP1 TOR yeast: 99; LAP4 TOR yeast: 131; CIT2-GFP yeast: 147; MEP2-GFP yeast: 185*; RPL19A TOR yeast: 110

What do the screens show for `COc1ccc(S(=O)(=O)NC(C)C(=O)NCc2ccccn2)cc1Cl` (configuration not stated)?
AGP1 TOR yeast: 99; LAP4 TOR yeast: 102; CIT2-GFP yeast: 105; MEP2-GFP yeast: 109; RPL19A TOR yeast: 107

Results for COc1ccc(OC)c(/C=C(\C)C(=O)c2c(C)cc(C)[nH]c2=O)c1 ?
AGP1 TOR yeast: 102; LAP4 TOR yeast: 105; CIT2-GFP yeast: 99; MEP2-GFP yeast: 107; RPL19A TOR yeast: 102

How did C[C@@H]1CN([C@H](C)CO)C(=O)c2cc(NS(=O)(=O)c3cn(C)cn3)ccc2O[C@H]1CN(C)C(=O)Nc1ccccc1 do in these assays?
AGP1 TOR yeast: 97; LAP4 TOR yeast: 110; CIT2-GFP yeast: 96; MEP2-GFP yeast: 93; RPL19A TOR yeast: 93

What do the screens show for `COc1ccc(NC(=O)c2ccccc2NC(=O)CN2CCCCCC2)cc1`?
AGP1 TOR yeast: 99; LAP4 TOR yeast: 99; CIT2-GFP yeast: 98; MEP2-GFP yeast: 102; RPL19A TOR yeast: 99

How did CCCC1(C(=O)OC)NC(c2ccco2)C2C(=O)N(c3ccc(C)cc3)C(=O)C21 (configuration not stated) do in these assays?
AGP1 TOR yeast: inconclusive; LAP4 TOR yeast: 91; MEP2-GFP yeast: 333*[may fluoresce violet]; RPL19A TOR yeast: 37*[may fluoresce violet]
